Compound activity (PubChem)
A selection: hits, their analogues and other compounds. The true share with any hit is near 1.9%.
PrPC TRFRET: cell surface PrPC inhibition, primary TR-FRET screen. TR-FRET read-out. inhibition, % at 13.8 µM. 370,000 compounds, 0.43% hits; in the data active means inhibition above about 24%
BJeLR viability: kills HRASV12-expressing BJeLR cells. BJeLR (HRASV12) viability, CellTiter-Glo ATP luminescence, 48 h. inhibition, % (test concentration not listed). 300,000 compounds, 0.17% hits. AID 1554; in the data active means inhibition above about 50%
RecA splice inh: inhibitors of M. tuberculosis RecA intein splicing. inhibition, % (concentration not given with the values). 290,000 compounds, 0.75% hits. cell-free RecA intein splicing, fluorescence. P9WHJ3; in the data active means inhibition above about 30%
Target sequence (P9WHJ3 whole entry, looked up, canonical isoform): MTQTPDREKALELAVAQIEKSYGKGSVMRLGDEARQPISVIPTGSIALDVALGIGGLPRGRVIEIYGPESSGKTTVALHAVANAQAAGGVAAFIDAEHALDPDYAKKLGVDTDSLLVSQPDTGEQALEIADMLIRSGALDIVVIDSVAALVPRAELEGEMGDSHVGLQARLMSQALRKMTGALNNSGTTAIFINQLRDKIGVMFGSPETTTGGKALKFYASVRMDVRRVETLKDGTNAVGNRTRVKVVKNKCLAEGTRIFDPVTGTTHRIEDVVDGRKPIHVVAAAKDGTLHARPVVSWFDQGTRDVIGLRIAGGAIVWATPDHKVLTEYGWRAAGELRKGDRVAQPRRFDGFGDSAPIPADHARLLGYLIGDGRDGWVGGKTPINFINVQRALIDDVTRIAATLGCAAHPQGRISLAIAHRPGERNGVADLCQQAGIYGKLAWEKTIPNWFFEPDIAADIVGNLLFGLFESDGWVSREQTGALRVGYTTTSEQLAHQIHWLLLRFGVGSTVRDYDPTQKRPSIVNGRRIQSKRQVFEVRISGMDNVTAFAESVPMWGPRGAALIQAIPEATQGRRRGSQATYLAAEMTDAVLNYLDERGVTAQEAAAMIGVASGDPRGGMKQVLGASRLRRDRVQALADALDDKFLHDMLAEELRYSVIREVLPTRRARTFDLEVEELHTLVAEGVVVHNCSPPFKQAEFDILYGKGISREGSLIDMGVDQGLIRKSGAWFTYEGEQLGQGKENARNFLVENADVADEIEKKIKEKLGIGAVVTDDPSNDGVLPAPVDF
PfHsp40 yeast: restores yeast growth despite PfHsp40 toxicity. growth rescue, % at 12.5 µM. S. cerevisiae expressing PfHsp40, growth rescue, ATP luminescence. 340,000 compounds, 0.68% hits; in the data active means growth rescue above about 28%, passing the limit was not always enough;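 further: yeast W303a lacking pdr1 and pdr3 grown in galactose medium; growth measured after three days at 30 °C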
SSB-PriA inh: K. pneumoniae PriA-SSBct interaction inhibition; AlphaScreen SSBct-PriA binding, biotinylated peptide; AID 1272365; inhibition, % at 33 µM; 430,000 compounds, 0.6% hits; in the data active means inhibition mostly above about 37%, no sharp cut-off; inactive means mostly below about 20%
PrP 5UTR inh: inhibition of PrP 5' UTR reporter expression; cell-based PrP 5' UTR mRNA reporter, plate reader; inhibition, % (concentration not given with the values); 340,000 compounds, 0.35% hits; in the data active means inhibition above about 52%
GFP chromophore: counter-screen GFP chromophore formation inhibition; shares compounds with RecA splice inh; cell-free GFP chromophore formation, fluorescence; EC50, µM; 2,100 compounds, 83% hits; AID 434968; call rule not given here
A number is an active result.

`CCCc1nn(-c2ccccc2)c2c1C(c1cccs1)C(C#N)=C(N)O2` (stereo unspecified) gave PrPC TRFRET inactive, BJeLR viability inactive, RecA splice inh 66.6, PfHsp40 yeast inactive, SSB-PriA inh inactive, PrP 5UTR inh inactive and GFP chromophore 16.5.
O=[N+]([O-])c1cc([N+](=O)[O-])c2oc(-c3ccccc3)c(Br)c2c1O was read as BJeLR viability inactive, RecA splice inh 30.4, PfHsp40 yeast inactive, SSB-PriA inh inactive, PrP 5UTR inh inactive and GFP chromophore inactive.
For CC(C)(C)c1csc(Sc2ccc([N+](=O)[O-])cn2)n1 the results were PrPC TRFRET inactive, BJeLR viability inactive, RecA splice inh 32, PfHsp40 yeast inactive, SSB-PriA inh inactive, PrP 5UTR inh inactive and GFP chromophore 9.2.
`Cc1nn(-c2cccc(Cl)c2)c2c1C(c1cccnc1)C(C#N)=C(N)O2` (stereo unspecified) gave PrPC TRFRET inactive, BJeLR viability inactive, RecA splice inh 34.7, PfHsp40 yeast inactive, SSB-PriA inh inactive, PrP 5UTR inh inactive and GFP chromophore 21.3.
For O=c1[nH]c(Nc2ccccc2)cc2ccccc12 the results were PrPC TRFRET inactive, BJeLR viability inactive, RecA splice inh 64, PfHsp40 yeast inactive, SSB-PriA inh inactive, PrP 5UTR inh inactive and GFP chromophore inconclusive.
CCOC(=O)c1scc(-c2ccc(C)cc2)c1S(=O)(=O)N1CCN(c2cccc(C)c2C)CC1 was read as SSB-PriA inh inactive.
For COc1ccc(CCC(=O)N2CCC(CSc3ccccn3)CC2)cc1 the results were SSB-PriA inh inactive.
COC(CNC(=O)C1CC(=O)N(c2ccccc2)C1)c1ccccc1C (stereo unspecified) was read as SSB-PriA inh inactive.
Screening OCCNc1ncnc2c1c(-c1ccccc1)c(-c1ccccc1)n2Cc1ccco1 returned PrPC TRFRET inactive, BJeLR viability inactive, RecA splice inh inactive, PfHsp40 yeast inactive, SSB-PriA inh inactive and PrP 5UTR inh inactive.
Screening CC(Oc1ccc(F)cc1)C(=O)N1CCN(c2ccc3nnc(C4CC4)n3n2)CC1 (stereo unspecified) returned SSB-PriA inh inactive.
Screening CN(C)c1cccc(C(=O)NCC[C@H](O)c2ccoc2)c1 returned SSB-PriA inh inactive.
`O=C(Nc1ccc2cn[nH]c2c1)c1ccco1` gave SSB-PriA inh inactive.
CC(C)[C@H](NC(=O)Nc1ccc(Oc2ccccc2)cc1)C(=O)O was read as PrPC TRFRET inactive, BJeLR viability inactive, RecA splice inh 62, PfHsp40 yeast inactive, SSB-PriA inh inactive, PrP 5UTR inh inactive and GFP chromophore inactive.
COC(=O)c1ccc(C(=O)N(/N=C\c2cc(OC)c(OC)c(OC)c2)c2nc3ccc(F)cc3s2)cc1 was read as SSB-PriA inh inactive.
`COC(=O)CCC(=O)OC1(C)C(=O)C2=CN(CCN3CCOCC3)C(c3ccc(OC)cc3)=CC2=C(Br)C1=O` (stereo unspecified) gave BJeLR viability inactive and RecA splice inh inactive.
Oc1[nH]c(=S)sc1C=C1N=c2ccccc2=N1 was read as PrPC TRFRET inactive, BJeLR viability inactive, RecA splice inh 57, PfHsp40 yeast inactive, SSB-PriA inh inactive, PrP 5UTR inh inactive and GFP chromophore inactive.
Cc1ccccc1NC(=O)NCCN1CCC(O)CC1 was read as SSB-PriA inh inactive.
For CCOc1cccc(CNC(=O)C2CCN(c3nc4ccsc4c(=O)n3-c3ccccc3)CC2)c1 the results were SSB-PriA inh inactive.
Screening COc1ccc(C=C(c2nc3ccccc3s2)c2nc3ccccc3s2)cc1O returned PrPC TRFRET inactive, BJeLR viability inactive, RecA splice inh 60, PfHsp40 yeast inactive, SSB-PriA inh inactive, PrP 5UTR inh inactive and GFP chromophore inactive.
For CC(OC(=O)c1cc(O)c2ccccc2c1O)C(=O)Nc1ccc(C(N)=O)cc1 (stereo unspecified) the results were PrPC TRFRET inactive, BJeLR viability inactive, RecA splice inh 73.1, PfHsp40 yeast inactive, SSB-PriA inh inactive, PrP 5UTR inh inactive and GFP chromophore 5.18.
Screening CCNC1=C(Cl)C(=O)c2ccccc2C1=O returned PrPC TRFRET inactive, BJeLR viability inactive, RecA splice inh 75.9, PfHsp40 yeast inactive, SSB-PriA inh inactive, PrP 5UTR inh inactive and GFP chromophore 33.4.
`COc1cc2c(cc1OC)C1(Nc3c-2c(Cc2ccccc2)nn3-c2ccccc2)C(=O)Nc2ccccc21` (stereo unspecified) gave PrPC TRFRET inactive, BJeLR viability inactive, RecA splice inh 35.0, PfHsp40 yeast inactive, SSB-PriA inh inactive, PrP 5UTR inh inactive and GFP chromophore inactive.
COc1ccc(Cn2c(O)c(/C=N/NC(=O)c3ccccc3O)c(=O)[nH]c2=O)cc1 was read as PrPC TRFRET inactive, BJeLR viability inactive, RecA splice inh 30.7, PfHsp40 yeast inactive, PrP 5UTR inh inactive and GFP chromophore inactive.
O=[N+]([O-])c1ccc(S(=O)(=O)c2cccc(C(F)(F)F)c2)nc1 was read as BJeLR viability inactive, RecA splice inh 50, PfHsp40 yeast 42, SSB-PriA inh inactive, PrP 5UTR inh inactive and GFP chromophore 30.
For COc1ccc(C)cc1S(=O)(=O)NCCc1ccc(N2CCCC2)cc1 the results were SSB-PriA inh inactive.
For N#C/C(=C/c1ccccc1F)c1nc(-c2ccc(Cl)c(Cl)c2)cs1 the results were SSB-PriA inh inactive.
`CC(=O)N1CCc2ccc(NS(=O)(=O)c3ccc(-c4ccccc4)cc3)cc2C1` gave SSB-PriA inh inactive.
Screening C#CCOc1ccc(/C=C2/C(=O)N(c3cccc(C(=O)O)c3)N=C2C)cc1OC returned PrPC TRFRET inactive, BJeLR viability inactive, RecA splice inh 71.5, PfHsp40 yeast inactive, SSB-PriA inh inactive, PrP 5UTR inh inactive and GFP chromophore 3.37.
C=CCn1c(-c2cccnc2Cl)nc2ccccc21 was read as PrPC TRFRET inactive, BJeLR viability inactive, RecA splice inh 85, PfHsp40 yeast inactive, SSB-PriA inh inactive, PrP 5UTR inh inactive and GFP chromophore inactive.
CC1=NN(c2ccc(C)c(C)c2)C(=O)C1C(c1cccc(O)c1)C1C(=O)N(c2ccc(C)c(C)c2)N=C1C (stereo unspecified) was read as PrPC TRFRET inactive, BJeLR viability inactive, RecA splice inh 95, PfHsp40 yeast inactive, SSB-PriA inh inactive, PrP 5UTR inh inactive and GFP chromophore 0.91.
Screening O=c1[nH]c(Nc2ccccc2)cc2cc(Br)ccc12 returned PrPC TRFRET inactive, BJeLR viability inactive, RecA splice inh 90, PfHsp40 yeast inactive, SSB-PriA inh inactive, PrP 5UTR inh inactive and GFP chromophore 6.
For O=C(NCC1CCN(c2nc3ccccc3o2)CC1)c1ccc(Cl)s1 the results were SSB-PriA inh inactive.
